In publication PMC11006913:
Where a chain is given by its changes, count along the chain named.

Key:
Experiment in all cases: PBM; 200 nM protein, PBS
Conditions in all cases: dsDNA, one strand shown
ALX3 [1] = target: ALX3 (Homo sapiens, UniProt O95076 139-225, N203Q)
ALX3 [2] = target: ALX3 (Homo sapiens, UniProt O95076 139-225)
VAX1 [3] = target: VAX1 (Homo sapiens, UniProt Q5SQQ9 86-172)
ALX3 [4] = target: ALX3 (Homo sapiens, UniProt O95076 139-225, L168Q)
ALX3 [5] = target: ALX3 (Homo sapiens, UniProt O95076 139-225, L168V)
VAX1 [6] = target: VAX1 (Homo sapiens, UniProt Q5SQQ9 86-172, T142I)
ALX3 [7] = target: ALX3 (Homo sapiens, UniProt O95076 139-225, N203S)
VAX1 [8] = target: VAX1 (Homo sapiens, UniProt Q5SQQ9 86-172, K157R)
HOXD13 [9] = target: HOXD13 (Homo sapiens, UniProt P35453 263-343, T313R)
HOXD13 [10] = target: HOXD13 (Homo sapiens, UniProt P35453 263-343)
HOXD13 [11] = target: HOXD13 (Homo sapiens, UniProt P35453 263-343, T313A)
PAX4 [12] = target: T1, PAX4 (Homo sapiens, UniProt O43316 9-242, F177V)
T1 sequence: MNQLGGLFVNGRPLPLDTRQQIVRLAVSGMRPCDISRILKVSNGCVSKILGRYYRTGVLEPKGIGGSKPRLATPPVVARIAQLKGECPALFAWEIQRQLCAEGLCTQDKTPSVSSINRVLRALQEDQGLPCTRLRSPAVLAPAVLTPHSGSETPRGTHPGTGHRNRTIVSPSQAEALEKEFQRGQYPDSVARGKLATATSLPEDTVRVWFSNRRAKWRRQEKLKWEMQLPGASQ

PAX4 [13] = target: T2, PAX4 (Homo sapiens, UniProt O43316 9-242, F177Y)
T2 sequence: T1 sequence with V169Y

ALX3 (Homo sapiens, UniProt O95076 139-225), sequence (O95076 139-225): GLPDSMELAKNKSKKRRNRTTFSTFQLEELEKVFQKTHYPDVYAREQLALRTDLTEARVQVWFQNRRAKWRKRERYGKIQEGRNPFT
ALX3 (Homo sapiens, UniProt O95076 139-225, L168Q), sequence (O95076 139-225 L168Q): as the sequence (O95076 139-225) above, with L30Q counted along it
ALX3 (Homo sapiens, UniProt O95076 139-225, N203Q), sequence (O95076 139-225 N203Q): as the sequence (O95076 139-225) above, with N65Q counted along it
ALX3 (Homo sapiens, UniProt O95076 139-225, L168V), sequence (O95076 139-225 L168V): as the sequence (O95076 139-225) above, with L30V counted along it
ALX3 (Homo sapiens, UniProt O95076 139-225, N203S), sequence (O95076 139-225 N203S): as the sequence (O95076 139-225) above, with N65S counted along it
VAX1 (Homo sapiens, UniProt Q5SQQ9 86-172, T142I), sequence (Q5SQQ9 86-172 T142I): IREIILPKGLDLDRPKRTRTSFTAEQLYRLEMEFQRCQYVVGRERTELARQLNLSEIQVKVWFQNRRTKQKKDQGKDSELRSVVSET
VAX1 (Homo sapiens, UniProt Q5SQQ9 86-172, K157R), sequence (Q5SQQ9 86-172 K157R): as the sequence (Q5SQQ9 86-172 T142I) above, with I57T, K72R counted along it
VAX1 (Homo sapiens, UniProt Q5SQQ9 86-172), sequence (Q5SQQ9 86-172): as the sequence (Q5SQQ9 86-172 T142I) above, with I57T counted along it
HOXD13 (Homo sapiens, UniProt P35453 263-343, T313A), sequence (P35453 263-343 T313A): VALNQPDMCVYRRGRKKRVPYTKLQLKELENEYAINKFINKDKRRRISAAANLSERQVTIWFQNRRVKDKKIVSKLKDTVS
HOXD13 (Homo sapiens, UniProt P35453 263-343, T313R), sequence (P35453 263-343 T313R): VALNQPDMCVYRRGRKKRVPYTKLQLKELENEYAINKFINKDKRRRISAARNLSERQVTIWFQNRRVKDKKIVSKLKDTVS
HOXD13 (Homo sapiens, UniProt P35453 263-343), sequence (P35453 263-343): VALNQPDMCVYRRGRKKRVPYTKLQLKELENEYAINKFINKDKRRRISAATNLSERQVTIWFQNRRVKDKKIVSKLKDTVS

GCTCTGCC
binding signal (ALX3 [1]): 7.7 upbm affinity estimate (log intensity, higher = more binding, comparable within an allelic series) | binding signal (ALX3 [2]): 7.55 upbm affinity estimate (log intensity, higher = more binding, comparable within an allelic series) | binding signal (VAX1 [3]): 7.01 upbm affinity estimate (log intensity, higher = more binding, comparable within an allelic series) | binding signal (ALX3 [4]): 7.72 upbm affinity estimate (log intensity, higher = more binding, comparable within an allelic series) | binding signal (ALX3 [5]): 7.75 upbm affinity estimate (log intensity, higher = more binding, comparable within an allelic series) | binding signal (VAX1 [6]): 7.19 upbm affinity estimate (log intensity, higher = more binding, comparable within an allelic series) | binding signal (ALX3 [7]): 7.71 upbm affinity estimate (log intensity, higher = more binding, comparable within an allelic series) | binding signal (VAX1 [8]): 7.08 upbm affinity estimate (log intensity, higher = more binding, comparable within an allelic series)

CCCCCCAA
binding signal (ALX3 [1]): 7.79 upbm affinity estimate (log intensity, higher = more binding, comparable within an allelic series) | binding signal (ALX3 [2]): 7.79 upbm affinity estimate (log intensity, higher = more binding, comparable within an allelic series) | binding signal (ALX3 [4]): 7.64 upbm affinity estimate (log intensity, higher = more binding, comparable within an allelic series) | binding signal (ALX3 [5]): 7.7 upbm affinity estimate (log intensity, higher = more binding, comparable within an allelic series) | binding signal (ALX3 [7]): 7.81 upbm affinity estimate (log intensity, higher = more binding, comparable within an allelic series)

CTTAATTC
binding signal (ALX3 [1]): 8.32 upbm affinity estimate (log intensity, higher = more binding, comparable within an allelic series) | binding signal (ALX3 [2]): 11.7 upbm affinity estimate (log intensity, higher = more binding, comparable within an allelic series) | binding signal (ALX3 [4]): 9.59 upbm affinity estimate (log intensity, higher = more binding, comparable within an allelic series) | binding signal (ALX3 [5]): 9.14 upbm affinity estimate (log intensity, higher = more binding, comparable within an allelic series) | binding signal (ALX3 [7]): 8.4 upbm affinity estimate (log intensity, higher = more binding, comparable within an allelic series)

GACATAAC
binding signal (ALX3 [1]): 8.29 upbm affinity estimate (log intensity, higher = more binding, comparable within an allelic series) | binding signal (ALX3 [2]): 9.44 upbm affinity estimate (log intensity, higher = more binding, comparable within an allelic series)

AGGGGGGC
binding signal (ALX3 [1]): 7.49 upbm affinity estimate (log intensity, higher = more binding, comparable within an allelic series) | binding signal (ALX3 [2]): 7.66 upbm affinity estimate (log intensity, higher = more binding, comparable within an allelic series) | binding signal (ALX3 [4]): 7.62 upbm affinity estimate (log intensity, higher = more binding, comparable within an allelic series) | binding signal (ALX3 [5]): 7.47 upbm affinity estimate (log intensity, higher = more binding, comparable within an allelic series) | binding signal (ALX3 [7]): 7.44 upbm affinity estimate (log intensity, higher = more binding, comparable within an allelic series)

TTATTAAA
binding signal (ALX3 [1]): 8.64 upbm affinity estimate (log intensity, higher = more binding, comparable within an allelic series) | binding signal (HOXD13 [9]): 10.8 upbm affinity estimate (log intensity, higher = more binding, comparable within an allelic series) | binding signal (HOXD13 [10]): 11.9 upbm affinity estimate (log intensity, higher = more binding, comparable within an allelic series) | binding signal (HOXD13 [11]): 11.7 upbm affinity estimate (log intensity, higher = more binding, comparable within an allelic series) | binding signal (ALX3 [7]): 8.68 upbm affinity estimate (log intensity, higher = more binding, comparable within an allelic series)

CCGCGGAC
binding signal (ALX3 [1]): 7.74 upbm affinity estimate (log intensity, higher = more binding, comparable within an allelic series) | binding signal (ALX3 [2]): 7.45 upbm affinity estimate (log intensity, higher = more binding, comparable within an allelic series) | binding signal (ALX3 [4]): 7.7 upbm affinity estimate (log intensity, higher = more binding, comparable within an allelic series) | binding signal (ALX3 [5]): 7.67 upbm affinity estimate (log intensity, higher = more binding, comparable within an allelic series) | binding signal (ALX3 [7]): 7.75 upbm affinity estimate (log intensity, higher = more binding, comparable within an allelic series)

CATATTAC
binding signal (ALX3 [1]): 8.38 upbm affinity estimate (log intensity, higher = more binding, comparable within an allelic series) | binding signal (ALX3 [2]): 10.5 upbm affinity estimate (log intensity, higher = more binding, comparable within an allelic series) | binding signal (VAX1 [3]): 10.8 upbm affinity estimate (log intensity, higher = more binding, comparable within an allelic series) | binding signal (VAX1 [6]): 10.4 upbm affinity estimate (log intensity, higher = more binding, comparable within an allelic series) | binding signal (VAX1 [8]): 10.5 upbm affinity estimate (log intensity, higher = more binding, comparable within an allelic series)

CGCTCCCC
binding signal (ALX3 [1]): 7.64 upbm affinity estimate (log intensity, higher = more binding, comparable within an allelic series) | binding signal (ALX3 [2]): 7.58 upbm affinity estimate (log intensity, higher = more binding, comparable within an allelic series) | binding signal (ALX3 [4]): 7.75 upbm affinity estimate (log intensity, higher = more binding, comparable within an allelic series) | binding signal (ALX3 [5]): 7.7 upbm affinity estimate (log intensity, higher = more binding, comparable within an allelic series) | binding signal (ALX3 [7]): 7.67 upbm affinity estimate (log intensity, higher = more binding, comparable within an allelic series)

TATACATA
binding signal (ALX3 [1]): 8.57 upbm affinity estimate (log intensity, higher = more binding, comparable within an allelic series) | binding signal (PAX4 [12]): 10.7 upbm affinity estimate (log intensity, higher = more binding, comparable within an allelic series) | binding signal (PAX4 [13]): 10.7 upbm affinity estimate (log intensity, higher = more binding, comparable within an allelic series)

ACCGGTTA
binding signal (ALX3 [1]): 8.13 upbm affinity estimate (log intensity, higher = more binding, comparable within an allelic series) | binding signal (ALX3 [2]): 9.46 upbm affinity estimate (log intensity, higher = more binding, comparable within an allelic series) | binding signal (ALX3 [4]): 8.24 upbm affinity estimate (log intensity, higher = more binding, comparable within an allelic series) | binding signal (ALX3 [5]): 8.11 upbm affinity estimate (log intensity, higher = more binding, comparable within an allelic series) | binding signal (ALX3 [7]): 8.2 upbm affinity estimate (log intensity, higher = more binding, comparable within an allelic series)

CCTAACAG
binding signal (ALX3 [1]): 8.02 upbm affinity estimate (log intensity, higher = more binding, comparable within an allelic series) | binding signal (ALX3 [2]): 8.92 upbm affinity estimate (log intensity, higher = more binding, comparable within an allelic series) | binding signal (ALX3 [4]): 8.23 upbm affinity estimate (log intensity, higher = more binding, comparable within an allelic series) | binding signal (ALX3 [5]): 8.19 upbm affinity estimate (log intensity, higher = more binding, comparable within an allelic series) | binding signal (ALX3 [7]): 8.09 upbm affinity estimate (log intensity, higher = more binding, comparable within an allelic series)
